Data published in publication PMC7819943, “Rice protein-binding microarrays: a tool to detect cis-acting elements near promoter regions in rice”.
Whole data set: some 39,000 sequences, median “fluorescence intensity (a.u.)” near 4,300, cut for the highest 2% near 39,000. The full list was thinned out, with the highest values kept by preference.

Each sequence was assayed against T1, OsSMF1 (Oryza sativa, UniProt Q6ZLB0 1-436) (assay: protein-binding microarray (RPBM); PBS, 2% BSA, 51.3 ng/ul salmon testes DNA, 50 uM zinc acetate, 200 nM TF, 25 C, 1 h; high values mean tight binding). Conditions: protein: recombinant; tags: N-terminal polyhistidine and DsRed monomer fusion (pET32a); chain copies: 2; label: CyDye5-dUTP incorporated in the synthesized complementary strand; 3' TTTTT single-stranded linker to array surface; dsDNA, one strand shown.
T1 sequence: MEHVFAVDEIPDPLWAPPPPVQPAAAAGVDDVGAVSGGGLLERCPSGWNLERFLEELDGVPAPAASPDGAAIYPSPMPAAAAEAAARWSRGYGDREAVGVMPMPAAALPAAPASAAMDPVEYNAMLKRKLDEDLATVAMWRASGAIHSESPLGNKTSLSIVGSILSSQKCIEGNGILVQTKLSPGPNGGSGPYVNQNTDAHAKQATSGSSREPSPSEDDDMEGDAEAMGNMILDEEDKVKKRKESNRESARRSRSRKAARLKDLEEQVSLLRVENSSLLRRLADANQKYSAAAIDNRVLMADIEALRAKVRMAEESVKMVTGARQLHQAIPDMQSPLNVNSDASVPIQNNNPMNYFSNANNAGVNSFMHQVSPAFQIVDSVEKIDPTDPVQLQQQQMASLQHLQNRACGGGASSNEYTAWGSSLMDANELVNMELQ
How it was run: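 An Axon 4000B scanner gave the binding signal as per-feature fluorescence intensity in arbitrary units. This followed washing of a custom Agilent array that had been incubated for 1 h at 25 °C with 200 nM protein in PBS, 2% BSA, salmon testes DNA and 50 µM zinc acetate. The proteins were transcription factors fused at the N-terminus to polyhistidine and DsRed, expressed in E. coli BL21-CodonPlus and purified on Ni–NTA.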

| Sequence | binding signal |
| --- | --- |
| TCAGCGAATTGGTACGTACCCTTGTACGTGTTGACGCCATCGGAGTCACCTAGTGCAG | 3650 fluorescence intensity (a.u.) |
| ATATAAGATGTAACTATTACGATGTTTCATGATACAAGTACGGAGTCACCTAGTGCAG | 15000 fluorescence intensity (a.u.) |
| AATGAAATTAAACACACCCAACAAAATAAAAGACCAAACCCGGAGTCACCTAGTGCAG | 3140 fluorescence intensity (a.u.) |
| TTTGACTCCGATTTTATCCGACGTGGCAGCTGACTCAGCGCGGAGTCACCTAGTGCAG | 25300 fluorescence intensity (a.u.) |
| CTCCAAATTAGTATCCAAACATCCGATGTGACATGGACTTCGGAGTCACCTAGTGCAG | 4370 fluorescence intensity (a.u.) |
| TGCGGACTACGTCAAGCTGACGTCATCTCCGACCCGACCTCGGAGTCACCTAGTGCAG | 54000 fluorescence intensity (a.u.) |
| TTCTTATTGTCTTAGCTACAAACGATCCATACAAACATTGCGGAGTCACCTAGTGCAG | 4240 fluorescence intensity (a.u.) |
| CATATAATTGATAGCAGCATGACAGATTGCCAGTTAGCCGCGGAGTCACCTAGTGCAG | 3290 fluorescence intensity (a.u.) |
| CTAAAACTCAACATATAAACATGCCACCTCATCATCTATACGGAGTCACCTAGTGCAG | 7400 fluorescence intensity (a.u.) |
| TAGCATAGCCAACTGCTGACTCCAAATTATCTATAGTCAACGGAGTCACCTAGTGCAG | 3850 fluorescence intensity (a.u.) |
| AAAGAACGCAGCCTTAGAAGGAGACAGCTCATGGAGCAAGCGGAGTCACCTAGTGCAG | 5000 fluorescence intensity (a.u.) |
| ACACAGATCTGCAACCAAAACAAATGCAACACTAAACACCCGGAGTCACCTAGTGCAG | 26100 fluorescence intensity (a.u.) |
| AGAGAGAGCGTGGGTGGGGTGGGTGCTCTGGGTGACTGGGCGGAGTCACCTAGTGCAG | 6040 fluorescence intensity (a.u.) |
| TGTTGCTCGGCCAAACGTACACACAGTTCGTTATATATCGCGGAGTCACCTAGTGCAG | 12100 fluorescence intensity (a.u.) |
| GTGTGTGTGTGTGCTGCGTGTGCGTGTGCGCGCGCGTGCCCGGAGTCACCTAGTGCAG | 5210 fluorescence intensity (a.u.) |
| CCGAATCCGGCCACCCCGCCGCCTCCACGCGCATCACCGCCGGAGTCACCTAGTGCAG | 3220 fluorescence intensity (a.u.) |
| TTGTGTGCATTTCGGCATTTGGCTACAAGATTCTTGCAGTCGGAGTCACCTAGTGCAG | 39600 fluorescence intensity (a.u.) |
| GTTTCTTATTTTATGAATGGTATGAGTAAGAATATGTTTGCGGAGTCACCTAGTGCAG | 3690 fluorescence intensity (a.u.) |
| CATATAACAAGTGACTGGCACACAAACCCACAATGAAGTGCGGAGTCACCTAGTGCAG | 43500 fluorescence intensity (a.u.) |
| GCCCACGCTCACCGACTCCATCGACGTCACGCTCACCGCCCGGAGTCACCTAGTGCAG | 5090 fluorescence intensity (a.u.) |
| AAGCGATGGAAGCAGCAGACGTGTCGCACGGGAATTTGAGCGGAGTCACCTAGTGCAG | 5240 fluorescence intensity (a.u.) |
| CAATCCGTTGATCGGGGTCGTAGTCCATCGACAGAAATTACGGAGTCACCTAGTGCAG | 41800 fluorescence intensity (a.u.) |
| CCACCTAACACTAATCAACCAGTCAACCACCACATCTTCCCGGAGTCACCTAGTGCAG | 3820 fluorescence intensity (a.u.) |
| CAACTTTGGAAGAACTAAACACAGCATATGACAGTGCAGTCGGAGTCACCTAGTGCAG | 4130 fluorescence intensity (a.u.) |
| GCTGCTCTCTTTCCTCTCTTCTCTCTCTGTTTTCTCTCCTCGGAGTCACCTAGTGCAG | 18500 fluorescence intensity (a.u.) |
| TCCCCTTCACCGCAACTTCGGCGAAGTCAAGAAGGAGTAGCGGAGTCACCTAGTGCAG | 43800 fluorescence intensity (a.u.) |
| TGATTTAAACATGTTATGTAAGGAGAGTTGGAGACAGATACGGAGTCACCTAGTGCAG | 22000 fluorescence intensity (a.u.) |

| Sequence | binding signal |
| --- | --- |
| GAGAATTCTCCACGAAAAGAGGAGAACGAACCACATCAAACGGAGTCACCTAGTGCAG | 3380 fluorescence intensity (a.u.) |
| CTCTCCCAGCGGTAATGGAGGGCGGTTTTGCTGACGTGGCCGGAGTCACCTAGTGCAG | 58300 fluorescence intensity (a.u.) |
| AGCTGTGCCAACGAGCCCTTAATTAGTTATTATCTCTTCTCGGAGTCACCTAGTGCAG | 44600 fluorescence intensity (a.u.) |
| TGATCAATCAAGAAGACGATCGTGCCGATATCATGGCACCCGGAGTCACCTAGTGCAG | 3940 fluorescence intensity (a.u.) |
| CCAGGTCACATTCACATCTCTCTTTACCAAAGCTAAGCCACGGAGTCACCTAGTGCAG | 48100 fluorescence intensity (a.u.) |
| ATTGATGTGAAGAACAAATAGTCAATATTATTCTGTATATCGGAGTCACCTAGTGCAG | 16900 fluorescence intensity (a.u.) |
| ACTAAGCTGCCACGTGGATGCCACGTCAGCGAAAACCACCCGGAGTCACCTAGTGCAG | 61800 fluorescence intensity (a.u.) |
| CCGCTCGTCGATTAGCCGGCCACGCCTCCCGCTCGTGAAGCGGAGTCACCTAGTGCAG | 3680 fluorescence intensity (a.u.) |
| GATAATTAAGCTGATAGCGAGACATAACAAGCTCTGTTCTCGGAGTCACCTAGTGCAG | 49600 fluorescence intensity (a.u.) |
| CCGCCTCGCCGCGTGCCTCTGGAACAATCTGGCGCTGCCGCGGAGTCACCTAGTGCAG | 3700 fluorescence intensity (a.u.) |
| TGGCACATTCTCATCGTATTTTCTTGTTGCTCTATGTATGCGGAGTCACCTAGTGCAG | 3180 fluorescence intensity (a.u.) |
| CGTGTCATTGTCCAAAATGTCAAAGAAATATGGAACCGGACGGAGTCACCTAGTGCAG | 15200 fluorescence intensity (a.u.) |
| GTGCCTCCGTAGCAATGCCACGTCAGCATATGGAGCGGGTCGGAGTCACCTAGTGCAG | 44600 fluorescence intensity (a.u.) |
| GAATACCAAGAACGACGTCATACAAGACTGACGTGCGGTCCGGAGTCACCTAGTGCAG | 5690 fluorescence intensity (a.u.) |
| TGTCCATGGTTTGTTGCTGCTGCGGTGGCACCAGTGCTGCCGGAGTCACCTAGTGCAG | 7940 fluorescence intensity (a.u.) |
| AGAGAGAGGGGAGAGGGGTGGAAGGGGAATATGGTAGCTGCGGAGTCACCTAGTGCAG | 3330 fluorescence intensity (a.u.) |
| CTACATCAGCTATATCTATTGTTGCTCTTACACTAAATTACGGAGTCACCTAGTGCAG | 23700 fluorescence intensity (a.u.) |
| ACTGACATCGAGGCCCCACGTGTCAGTGACCCAGTTCTTTCGGAGTCACCTAGTGCAG | 13400 fluorescence intensity (a.u.) |
| TACTTCTACCTACCTTACCAAGTCCTGACAGTTACAACGTCGGAGTCACCTAGTGCAG | 55400 fluorescence intensity (a.u.) |
| GCGAGCAGTCGATGTCCTCGATGACGATGATGGACTTGCTCGGAGTCACCTAGTGCAG | 4140 fluorescence intensity (a.u.) |
| CCACATGTCAGGATGCCACGTCATCTCTCTTTCCCCTCTTCGGAGTCACCTAGTGCAG | 33600 fluorescence intensity (a.u.) |
| GGTTTTAACCCCGATTTCGTTCGACGTGGCGGCTGAGTCACGGAGTCACCTAGTGCAG | 10800 fluorescence intensity (a.u.) |
| CGCCGGTGCTGATGCTGATCGATCTTACGTCGCGTCGCGACGGAGTCACCTAGTGCAG | 3280 fluorescence intensity (a.u.) |
| AGAAAATGTGGAATGACGCAAATGCCCTTCTGCCTCCTCGCGGAGTCACCTAGTGCAG | 5440 fluorescence intensity (a.u.) |
| GAGAAATGACGACACATCCTCTCGAGTGATCAGGATCCGTCGGAGTCACCTAGTGCAG | 3590 fluorescence intensity (a.u.) |
| CGTATCTCATCTTTTCGTTTATACTTATACTTATCAGTCACGGAGTCACCTAGTGCAG | 3230 fluorescence intensity (a.u.) |
| CCGGACCAAAATGACGTGCCTTAGGCCGGGCCGCCAGCCTCGGAGTCACCTAGTGCAG | 3830 fluorescence intensity (a.u.) |
